This is a sample that favours compounds with a hit; in the whole collection about 1.5% have one here.
FID counter – compounds displacing fluorescent DNA intercalator, primary screen, artefact control for HCV NS3 helicase inhibitor project, biochemical, FID fluorescence. DNA fluorescent intercalator displacement. inhibition, % at 7.9 µM. hit rate 0.17% among 290,000. AID 1845, 2009; in the data active means inhibition above about 37%;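 further: 0% = vehicle and 100% = reference compound; higher means more ethidium bromide displaced from hairpin DNA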
CendR NRP1 mod – modulators of CendR peptide binding to NRP-1, primary screen, biochemical, fluorescence polarization, uHTS. inhibition, % at 25 µM. Neuropilin-1 (Homo sapiens), O14786. FAM-RPARPAR peptide binding to NRP-1. hit rate 0.85% among 360,000;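 active means inhibition or corrected inhibition above about 18%, plus a signal ratio from 0.5 to 1.5, limit read from the data, passing the limit was not always enough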
miR-122 sensor – miR-122 Renilla sensor signal increase in Huh7, primary screen, miR-122 inhibitor project, cell-based, single point, plate reader. hit rate 0.3% among 340,000. activation (reporter increase), % at 12.5 µM. Huh7 miR-122 Renilla luciferase sensor, 48 h; neutral wells = 0, positive control = 100;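 active means mean replicate activation score at least 90 and every replicate individually at or above 90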;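 further: higher luciferase means less miR-122 activity so hits act as miR-122 inhibitors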
N-glyco inh – increase of ERlucT glycosylation luciferase signal, primary screen, N-linked glycosylation inhibitor project, D54 ERlucT cells, luminescence, set 2 | D54 ERlucT glycosylation luciferase reporter, 24 h; percent of 100 nM tunicamycin response | reporter increase, % at 12.5 µM | hit rate 0.23% among 360,000 | AID 588692, 2011;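 active means mean luciferase reporter signal, scaled so untreated is 0 and the glycosylation-blocking control 100, at or above a set limit in every replicate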;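 further: luciferase carries N-glycosylation sites so blocking glycosylation raises the light; 0% = median of neutral control wells and 100% = median of 100 nM tunicamycin wells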
RAD52 anneal inh – RAD52 DNA annealing inhibitors, primary screen, biochemical, FRET, single point, set 2. inhibition, % at 18.7 µM. AID 651710, 2012. hit rate 0.46% among 360,000. DNA repair protein RAD52 homolog (Homo sapiens), P43351. recombinant RAD52 DNA annealing, FRET fluorescence;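 active means every replicate showing at least 50% inhibition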
RAD54 branch – inhibitors of human RAD54 branch migration, primary screen, biochemical, fluorescence, single point; DNA repair and recombination protein RAD54-like (Homo sapiens), Q92698; RAD54 Holliday junction branch migration, FAM/BHQ fluorescence; inhibition, % at 10.4 µM; hit rate 0.14% among 360,000; AID 602329, 2012;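 active means mean normalized replicate activity at least 40 and at least half of replicates scoring 40 or more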;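 further: 0% = median of neutral control wells and 100% = median of positive control wells; inhibitors cause a drop in the FAM fluorescence signal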
Starred values were filed as active, the others as inactive; · = not tested or not shown; [ ] = dose if it differs, or a comment.

SMILES	FID counter	CendR NRP1 mod	miR-122 sensor	N-glyco inh	RAD52 anneal inh	RAD54 branch
Cn1cnc(S(=O)(=O)N2C[C@H](O)COC[C@H]3O[C@@H](CC(=O)NC4CCCC4)CC[C@@H]32)c1	·	·	87.4[16.7 µM]	·	20.4	0.1
O=C(CSc1c2c(nc3ccc(Cl)cc13)CCCC2)N1CCN(C(=O)c2ccco2)CC1	·	-11.2	-0.8	41.2*	-13.0	·
CCCC#Cc1ccc2c(c1)O[C@H](CN(C)C(=O)CN(C)C)[C@H](C)CN([C@@H](C)CO)S2(=O)=O	·	·	-17.9[16.7 µM]	·	·	·
O=C(NCCC(F)(F)F)C1Cc2c(-c3ccc(Cl)cc3)ccnc2O1 (configuration not stated)	·	27.0*	-1.4	1.9	-16.8	-9.4
COc1ccc(S(=O)(=O)NCCc2ccccc2)cc1OC	-7.1	-2.7	·	0.9	-18.2	-6.5
O=S1(=O)CCOCCCN1Cc1ccc(Cl)cc1	-4.9	24.5*	-10.1	-0.2	-11.6	6.6
COc1ccc(-c2ccc(C3[C@@H]4CN(C(=O)Nc5cccc(F)c5)C[C@H]3N4)cc2)cc1 (some centres not stated)	·	·	·	·	84.0*	·
Cc1ccc(S(=O)(=O)N2C[C@H](O)COC[C@H]3O[C@@H](CC(=O)NCC4CCCCC4)CC[C@@H]32)cc1	·	·	11.9[16.7 µM]	·	33.8	-9.6
COc1ccc(S(=O)(=O)N2CCCCN3[C@H](C2)[C@H](c2ccc(C4=CCCCC4)cc2)[C@@H]3CO)cc1	·	·	4.3[16.7 µM]	·	-5.0	-6.9
CCCCC1=CC2=CC(=O)C(C)(OC(=O)CC)C(=O)C2=CN1c1ccc(OC)cc1 (configuration not stated)	·	23.9*	-5.9	2.0	-24.1	-0.5
Cc1ccccc1NC(=O)c1sc2nc(N3CCOCC3)c3c(c2c1N)CCCC3	-42.8	33.3*	-16.6	2.1	-7.9	0.4
C[C@H](CO)N1C[C@H](C)[C@H](CN(C)CC2CC2)Oc2ccc(NS(C)(=O)=O)cc2CC1=O	·	·	7.8[16.7 µM]	·	-3.9	10.9
COc1ccc2c3c(n(C)c2c1)[C@@H](CO)N(Cc1ccccc1F)CC31CCN(CC2CC2)CC1	·	·	·	·	26.4	·
CCN1CCCC1CNC(=O)c1cc2c(-c3ccc(Cl)cc3)nn(C)c2s1 (configuration not stated)	35.0	-3.4	5.0	-4.3	·	51.4*
CN(C)CC/C=C1\c2ccccc2COc2ccccc21	5.8	7.8	-1.9	-1.8	-5.5	6.9
COc1ccc(NC(=O)c2c(-c3c(Cl)cccc3Cl)noc2C)cn1	-22.2	-0.2	-6.1	·	-15.5	-8.0
COc1ccc2c(-c3ccccc3)cc(SC(C)C(N)=O)nc2c1 (configuration not stated)	-16.8	28.7*	-5.0	-3.3	-30.9	-2.5
CCOc1ccc(C(C)=O)cc1COc1cccnc1[N+](=O)[O-]	-7.2	-4.2	·	30.3*	-12.6	-0.9
COc1cccc(C(=O)Nc2ncc3c(n2)CC(C)CC3=O)c1 (configuration not stated)	-5.3	-11.2	-2.8	3.1	·	-17.0
Cc1cc2c(cc1C)-c1nnnn1C(N1CCCCC1)C(=O)N2 (configuration not stated)	·	20.7*	·	·	-4.0	·
C[C@@H]1CN([C@@H](C)CO)C(=O)c2cc(C3=CCCC3)cnc2O[C@H]1CN(C)C	·	·	-3.0[16.7 µM]	·	5.0	-7.0
Cc1ccc(NC(=O)Cc2c(C(=O)O)n(C)c3ccccc23)cc1F	-21.7	-4.0	-5.5	-0.6	-24.3	·
CCn1c2ccccc2c2cnc(N=CN(C)C)c(C#N)c21	-25.1	-16.4	-1.4	-7.6	·	11.5
O=C1N=c2ccccc2=C1c1sc(Nc2cccc(O)c2)nc1O	39.3*	2.6	-2.1	0.0	-3.1	0.8
COc1ccc2[nH]c(C)cc(=O)c2c1	2.3	8.7	·	1.8	·	0.8
SMILES	FID counter	CendR NRP1 mod	miR-122 sensor	N-glyco inh	RAD52 anneal inh	RAD54 branch
C[C@@H]1CN([C@H](C)CO)C(=O)c2cc(NC(=O)Nc3ccccc3)ccc2O[C@@H](C)CCCCO[C@H]1CN(C)C	·	·	7.7[16.7 µM]	·	14.1	0.6
Cc1ccc(N=CC2=C(O)CC(C)(C)CC2=O)nc1	-2.4	24.1*	·	0.5	·	-3.1
C[C@H]1CN([C@@H](C)CO)C(=O)c2cccc(NC(=O)C3CC3)c2O[C@H]1CN(C)S(=O)(=O)c1cn(C)cn1	·	·	3.5[16.7 µM]	·	1.2	8.9
CC(c1ccccc1)N1C(=O)c2cccnc2C1=O (configuration not stated)	-3.5	11.3	-1.6	2.4	-2.6	2.2
COc1ccc(CNC(=O)Cn2ccc(NC(=O)OCc3ccccc3)nc2=O)cc1	·	38.5*	-1.0	2.2	-16.2	9.4
CC(C)(C)[S@@](=O)N1Cc2cc(C(=O)NCc3ccc4c(c3)OCO4)nc(-c3cccc(-c4cccnc4)c3)c2[C@H]1CCO	·	·	·	·	-41.3	12.0
Cc1noc(C)c1NC(=O)N(C)C[C@@H]1Oc2ncc(C#CC(C)C)cc2C(=O)N([C@@H](C)CO)C[C@H]1C	·	·	-1.5[16.7 µM]	·	8.7	-5.5
CN1CCN(c2ccc(S(=O)(=O)N3CCCCC3)cn2)CC1	2.9	-11.4	-4.3	0.5	·	·
Cc1ccc(Cl)cc1NC(=O)COC(=O)CN1C(=O)C2CCCCC2C1=O (configuration not stated)	·	26.2*	3.8	2.3	10.7	-0.1
NC(=S)NNC(=S)Nc1ccccc1	-9.9	39.4*	·	0.1	-25.3	·
COC(=O)c1[nH]c2cc(OC)ccc2c1NC(=O)c1ccc2c(c1)OCO2	-0.6	20.7*	·	3.0	·	·
O=C1Nc2ccccc2-c2nnnn2C1N1CCC(Cc2ccccc2)CC1 (configuration not stated)	·	16.5	·	·	-12.6	·
Cc1ccc(-c2cnc3c(c2)C(=O)N([C@@H](C)CO)C[C@@H](C)[C@H](CN(C)C(=O)c2cccc(F)c2)O3)cc1	·	·	-0.1[16.7 µM]	·	7.1	·
O=C(c1cn(Cc2ccccc2)nc1-c1ccc(Cl)cc1)N1CCN(c2ccccn2)CC1	·	8.1	119.9*	-0.9	2.1	-4.7
COc1ccc2c3c([nH]c2c1)[C@@H](CO)NCC31CCN(Cc2ccc(F)cc2)CC1	·	·	·	·	72.2*	·
Fc1ccc(/C=N/n2c(C3CCCCC3)n[nH]c2=S)cc1	-24.3	11.5	-0.3	-0.3	-4.6	5.3
CO[C@H]1CN(C)C(=O)c2cc(NS(=O)(=O)c3ccc(C)cc3)ccc2OC[C@@H](C)N(C)C[C@@H]1C	·	·	-3.7[16.7 µM]	·	7.3	-8.3
CN(Cc1nc(-c2ccccn2)no1)S(=O)(=O)c1ccc(Br)cc1	-4.6	27.5*	9.0	-0.4	·	-4.4
CN(C)CCN1CCN(C2CN(Cc3ccc([N+](=O)[O-])cc3)S(=O)(=O)C2)CC1 (configuration not stated)	·	22.2*	4.7	1.2	2.0	-0.6
